Results on 55 compounds are retold here after PubChem BioAssay AID488840 (Broad Institute, 2010).

SMILES strings stand for the structures. Out of some 1,400 compounds screened, about 45 (3%) were called active. The list is a sample of the results. Entries with a potency or affinity are not part of this list. Values without a mark were called inactive.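 The calls were made as follows: active = half-maximal dose of signal decrease from fit no higher than ten times the top valid tested dose; inconclusive = fit invalid, or curve flat with 30 to 70% inhibition; inactive = the rest.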

For this test, the target named is Lysine-specific demethylase 4A (Homo sapiens) (UniProt O75164). Description: JMJD2A histone demethylase inhibitors, dose response, selectivity assay for GASC-1 inhibitor project, biochemical, DELFIA europium, cherry-picked samples (AID 488840).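 Also: europium signal reports the dimethyl H3K9 product detected by antibody so inhibitors lower it; 0% = median of neutral control wells and -100% = median of positive control wells.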 The following applies: GST-JMJD2A(1-420) H3K9me3 demethylation; series mostly up to 6 µM; activity change, negative = inhibition: at the top concentration.
Lysine-specific demethylase 4A (Homo sapiens), sequence (O75164 whole entry, looked up): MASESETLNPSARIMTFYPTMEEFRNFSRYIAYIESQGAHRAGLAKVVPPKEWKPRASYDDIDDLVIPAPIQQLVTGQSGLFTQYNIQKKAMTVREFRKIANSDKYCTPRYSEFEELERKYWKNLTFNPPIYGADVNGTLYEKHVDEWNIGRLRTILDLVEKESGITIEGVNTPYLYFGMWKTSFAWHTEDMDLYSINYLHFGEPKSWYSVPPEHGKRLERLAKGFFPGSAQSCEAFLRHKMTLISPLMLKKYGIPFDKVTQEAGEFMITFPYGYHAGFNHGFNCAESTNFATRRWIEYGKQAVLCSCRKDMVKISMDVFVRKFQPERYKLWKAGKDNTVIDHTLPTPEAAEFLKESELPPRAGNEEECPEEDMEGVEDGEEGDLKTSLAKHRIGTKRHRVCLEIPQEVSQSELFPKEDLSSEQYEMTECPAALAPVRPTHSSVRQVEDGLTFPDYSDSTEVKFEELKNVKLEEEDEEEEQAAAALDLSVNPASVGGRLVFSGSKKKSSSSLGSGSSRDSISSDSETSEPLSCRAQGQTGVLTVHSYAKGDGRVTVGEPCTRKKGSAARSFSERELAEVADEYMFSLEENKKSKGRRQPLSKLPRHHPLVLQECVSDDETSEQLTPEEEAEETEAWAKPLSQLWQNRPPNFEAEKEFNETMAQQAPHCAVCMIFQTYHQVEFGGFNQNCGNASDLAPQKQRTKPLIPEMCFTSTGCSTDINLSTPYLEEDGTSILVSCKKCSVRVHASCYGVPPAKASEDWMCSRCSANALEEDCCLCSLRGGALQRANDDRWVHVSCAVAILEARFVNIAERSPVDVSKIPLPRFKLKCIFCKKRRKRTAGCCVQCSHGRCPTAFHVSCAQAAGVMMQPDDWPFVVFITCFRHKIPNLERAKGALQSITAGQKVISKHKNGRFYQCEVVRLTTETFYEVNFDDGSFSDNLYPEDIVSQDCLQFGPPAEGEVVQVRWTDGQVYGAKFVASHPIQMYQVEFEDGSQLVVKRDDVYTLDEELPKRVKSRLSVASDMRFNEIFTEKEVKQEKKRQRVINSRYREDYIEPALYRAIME
On to `COC(=O)CSC1=C(C#N)C(c2ccsc2)CC(=O)N1` (stereo not given), for which the “activity change, negative = inhibition” value is 0.445%. `COc1ccc(N2C(=O)CSC23CCCCC3)cc1`: the “activity change, negative = inhibition” value is 1.88%. Under `Cc1cccnc1Nc1nc(-c2ccc(O)cc2)cs1` stands 4.45%; under `COc1ccc(/C=C(/C(=O)NCc2ccccc2)c2ccccc2)cc1`, -0.518%. Under `Cc1cccc(NC(=S)N2CCN(Cc3ccc4c(c3)OCO4)CC2)c1C` stands -13%; under `CC1(C)[N+]([O-])=C2C(=[N+]([O-])C1(C)C)c1ccccc1/C2=N\O`, -8.61%.

In the case of `O=C1NCCN1CCNS(=O)(=O)c1ccccc1[N+](=O)[O-]`, the “activity change, negative = inhibition” value was -0.557%. Under `Cc1ccc(NC(=O)COC(=O)c2ccco2)cc1S(=O)(=O)N1CCOCC1` stands -1.17%. Take `Cc1ccc(/C=N/NC(=O)c2ccc(C(=O)N/N=C/c3ccc(C)s3)o2)s1`: the “activity change, negative = inhibition” value is 2.44%.

Take `CC(C)C[C@@H]1CN=C(N)N1C[C@@H]1CCCN1C[C@H](C)N1C[C@@H](Cc2ccccc2)N(CCc2ccc(Cl)c(Cl)c2)C1=N`: the “activity change, negative = inhibition” value was 25.9%. For `Cc1ccc(S(=O)(=O)N2CCOCC2)cc1C(=O)NNC(=O)c1ccoc1C`, the “activity change, negative = inhibition” value is 1.14%.

Take `COCCCNC(=O)CC1C[C@H](C(=O)N2CCOCC2)[C@@]2(C)c3[nH]c4ccccc4c3CCN2C1=O` (stereo not given in full): the “activity change, negative = inhibition” value is 7.23%. Under `Cc1noc(C)c1CCC(=O)N1CCCC(CCC(=O)NCc2ccccc2F)C1` (stereo not given) stands -5.05%; under `COCCn1c(N)c(C(=O)NCC2CCCO2)c2nc3ccccc3nc21` (stereo not given), 5.88%; under `Cn1c(=O)c2c(nc(NC3CCCCC3)n2Cc2ccccc2)n(C)c1=O`, -1.32%. As to `CC(=O)C[C@@H](O)CC(=O)[C@@H]1OC(=O)[C@@H](C)C/C=C\Cc2ccccc21`, the “activity change, negative = inhibition” value was -0.669%. Turning to `CCN1C(=O)C(CC(=O)Nc2ccc(OC)cc2)N(CCc2ccccc2F)C1=S` (stereo not given), the “activity change, negative = inhibition” value was -0.736%.

As to `COC(=O)C1CC(O)CN1C(=O)NC1CCCCC1` (stereo not given), the “activity change, negative = inhibition” value is -1.32%. As for `CCCCn1c(=O)[nH]c(=O)c2c1nc(-c1cc(Cl)c(OC)c(OC)c1)n2C`, the “activity change, negative = inhibition” value was 1.79%. Under `CNc1nc2c(c(=O)[nH]c(=O)n2C)n1CCCc1ccccc1` stands -6.12%. For the compound `COc1ccc(/C=N/NS(=O)(=O)c2ccc(NC(C)=O)cc2)cc1`, the “activity change, negative = inhibition” value is 3.47%.

Regarding `N/C(=N\S(=O)(=O)c1cc(C(F)(F)F)cc(C(F)(F)F)c1)c1ccccc1`, the “activity change, negative = inhibition” value was -1.03%.

Regarding `C[C@@H]1CN([C@@H](C)CO)C(=O)c2cc(NC(=O)Nc3ccc4c(c3)OCO4)ccc2O[C@H]1CN(C)S(=O)(=O)c1ccc(F)cc1`, the “activity change, negative = inhibition” value was -2.55%. Under `COC(=O)c1ccc(CSc2nc3sc(C(=O)O)c(C)c3c(=O)[nH]2)cc1` stands 1.96%; under `CC1CCN(C(=S)NC(=O)c2cccc([N+](=O)[O-])c2)CC1`, -0.366%; under `COc1ccccc1CNC(=O)COc1ccc(S(=O)(=O)N2CCOCC2)cc1C`, -1.64%. Under `O=C(CN1C(=O)c2ccccc2C1=O)NCC1COc2ccccc2O1` (stereo not given) stands 4.76%; under `O=C(NC1CC2CCC1C2)C1COc2ccccc2O1` (stereo not given), -5.22%.

Regarding `COc1ccccc1/C=C1\SC(=S)N(CCC(=O)NNC(=O)c2ccccc2OC)C1=O`, the “activity change, negative = inhibition” value is -0.634%. For the compound `CNC[C@@H]1Oc2c(NC(=O)Nc3ccccc3)cccc2C(=O)N([C@@H](C)CO)C[C@H]1C`, the “activity change, negative = inhibition” value was 0.201%. Under `N#Cc1cc(-c2ccccc2)nnc1Sc1ccccc1` stands -0.75%; under `COc1ccc(OCC(=O)N2CCC3(CC2)CC(=O)c2ccccc2O3)cc1`, -2.29%; under `CCc1ccc([C@@H]2CC=C(C(=O)O)[C@H](c3ccc(Br)cc3)N2S(=O)(=O)c2ccc(C)cc2)cc1`, -3.98%. `Cc1ccc(S(=O)(=O)N2[C@@H](c3ccc(Br)cc3)C(C(=O)O)=CC[C@H]2c2cccc(Cl)c2)cc1`: the “activity change, negative = inhibition” value was 4.46%.

For the compound `O=C(Oc1ccc(N2C(=O)CCC2=O)cc1)c1ccccc1`, the “activity change, negative = inhibition” value was -0.204%. As for `O=C(Nc1nnc(-c2cc(Cl)ccc2Cl)o1)c1ccco1`, the “activity change, negative = inhibition” value was -0.944%. For `O=C(CC1C[C@H](C(=O)N2CCCCC2)[C@@]2(CCc3ccccc3)c3[nH]c4ccccc4c3CCN2C1=O)NCCC1=CCCCC1` (stereo not given in full), the “activity change, negative = inhibition” value was 2.22%. For `Cc1ccc(OCC(=O)Nc2ccccc2Sc2ccccc2)c([N+](=O)[O-])n1`, the “activity change, negative = inhibition” value is -1.07%.

For `O=c1oc(C2(O)CCCCC2)cc2ccccc12`, the “activity change, negative = inhibition” value was 1.88%.

For the compound `COc1ccc(C(=O)O/N=C(\C)c2cnccn2)cc1`, the “activity change, negative = inhibition” value was -3.82%. Regarding `COc1ccc(NC(=O)N(C)C[C@H]2Oc3ccc(NC(=O)CCC(F)(F)F)cc3C(=O)N([C@H](C)CO)C[C@@H]2C)cc1`, the “activity change, negative = inhibition” value is -0.526%. Under `O=C(CSc1nc(-c2ccccc2)cc(=O)[nH]1)NCc1ccc2c(c1)OCO2` stands -1.25%; under `O=S(=O)(c1ccc2nc(Nc3ccccc3)ccc2c1)N1CCCCC1`, 14.2%; under `N#Cc1cnn(CC2CCCCC2)c1N`, 2.59%. Under `CC(=O)C(Sc1nc(N2CCOCC2)nc(N2CCOCC2)n1)C(=O)Nc1ccccc1` (stereo not given) stands -2.12%; under `CCOC(=O)C1=C(C)NC(=O)NC1c1ccc(Br)s1` (stereo not given), -9.77%.

As to `CCOC(=O)C1=C(c2ccccc2)NC(=O)NC1c1ccc(O)c(OCC)c1` (stereo not given), the “activity change, negative = inhibition” value is 3%. In the case of `Cc1cc(SCC(=O)c2ccccc2)n2nc(C)nc2n1`, the “activity change, negative = inhibition” value is 4.99%. Regarding `N=c1nc(-c2ccccc2)ccn1O`, the “activity change, negative = inhibition” value was 2.55%. `O=C(NCC1CCCO1)Nc1ccccc1` (stereo not given): the “activity change, negative = inhibition” value is 4.13%. Under `CCOc1ccc(CN2CCN(Cc3nc(C(C)C)cs3)CC2CCO)cc1` (stereo not given) stands 9.55%; under `O=C(OCc1c(Cl)cccc1Cl)c1cnccn1`, -3.04%. Under `Cn1c(=O)c2[nH]c(N3CCN(c4cccc(O)c4)CC3)nc2n(C)c1=O` stands 1.58%; under `Cc1ccc(NN=Nc2nc3c([nH]2)c(=O)n(C)c(=O)n3C)cc1`, -12.8%. Under `C#CCOCCOCCOCCNc1nc(N2CCN(C(=O)C([C@@H](C)O)n3cc([C@@H](N)CCCCN)nn3)CC2)nc(N2CCN(C(=O)[C@H](CC(N)=O)n3cc([C@@H](N)C(C)C)nn3)CC2)n1` (stereo not given in full) stands 0.979%.
